# Only some compounds are listed: those with a hit (about 19% of all), similar ones and a draw of the others.
# SW480 rerep = DNA re-replication induction in SW480 cells; SW480 DNA re-replication, Hoechst DNA content imaging, 48 h; Potency, µM (highest dose often 46.1 µM), inactives show at the highest dose re-replication activation, actives largely listed as activators; 340,000 compounds, 1.8% hits; AID 624297; further: potency means the concentration at half of the fitted maximal effect; % of control where 0% means no effect; nearly all actives have a fitted effect of over 55% in size
#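 Hoechst fluorescence of nuclei (405 nm excitation, 500-530 nm emission) measured by plate-scanning imager after 48 hr compound exposure at 37 C; re-replication scored as increased number of nuclei with elevated intensity.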
# MCF10A rerep = inducers of DNA re-replication in MCF 10A breast cells | MCF 10A DNA re-replication, Hoechst nuclear intensity, 48 h | Potency, µM (series often up to 46.1 µM), for inactives: top-dose activity, positive = re-replication, hits mostly activators | 350,000 compounds, 2.9% hits; further: potency means the concentration at half of the fitted maximal effect; % of control where 0% means no effect; nearly all actives have a fitted effect of over 50% in size
# TDP1 cell CPT = DT40-hTDP1 cell growth loss with CPT | chicken DT40 Tdp1-/-;hTDP1 cells + 20 nM CPT, ATP luminescence, 48 h | Potency, µM (doses to about 46.2 µM), for inactives: top-dose activity change, negative = growth inhibition, actives largely listed as inhibitors | 420,000 compounds, 12% hits; further: potency means the concentration at half of the fitted maximal effect; on the % scale 0 is the no-effect control and ±100 the full control effect; nearly all actives have a fitted effect of over 55% in size
#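 Chicken DT40 Tdp1-/- cells complemented with human TDP1, 400 cells/well, exposed to compounds plus 20 nM camptothecin for at least 48 h at 37 C; viability read as ATP content by CellTiter-Glo luminescence.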
# IL1B secr inh = inflammasome signaling inhibition, IL-1 beta readout. THP-1 LPS/ATP IL-1B secretion, AlphaLISA, 16 h; hits give low values. activity change, % at 57.5 µM. 360,000 compounds, 4.7% hits. AID 743279; in the data active means activity change below about -50%; inconclusive means mostly about -30% to -49%; further: on the % scale 0 is the no-effect control and ±100 the full control effect
#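 Secreted IL-1B measured by AlphaLISA bead assay after 16 h compound exposure of THP-1 cells; compounds (final up to 57.5 uM) added 1 h before LPS (250 ng/mL) and ATP (1.25 mM) stimulation; lower signal means less secretion.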
# DT40 TDP1 no CPT = qHTS for Inhibitors of human tyrosyl-DNA phosphodiesterase 1 (TDP1): qHTS in cells in absence of CPT. DT40 Tdp1-/- hTDP1 cells, no CPT, ATP luminescence, 48 h. Potency, µM (series often up to 46.2 µM), for inactives: at the top dose activity change, negative = growth inhibition, most hits filed as inhibitors. 420,000 compounds, 15% hits; further: potency means the concentration at half of the fitted maximal effect; on the % scale 0 is the no-effect control and ±100 the full control effect; nearly all actives have a fitted effect of over 55% in size
#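 Growth of hTDP1-complemented DT40 Tdp1-knockout cells is measured by ATP luminescence after at least 48 hr compound exposure at 37 °C, with DMSO substituting for the 20 nM CPT used in the parallel screen.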
# Chronic BCR inh = inhibitors of chronic active B-cell receptor signaling. ABC-DLBCL IkBa-CBG/CBR reporter, luminescence ratio, 4 h. Potency, µM (doses to about 46.1 µM), without a hit: top-dose activity change, negative = inhibition, most hits filed as inhibitors. 340,000 compounds, 0.05% hits. AID 493014; active means well fitted inhibition curve with a large enough effect in the signal ratio, with a control signal flat, not every such curve was filed as active; inconclusive means small, poorly fitted or top-dose-only effect, or effect the other way, or a change in a side signal; the % refers to the signal ratio;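 further: potency means the concentration at half of the fitted maximal effect; plate controls were basal doxycycline-induced cells for no effect and cells given 10 µM MG132 for full effect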
#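 Cell line TMD8 (human ABC DLBCL), stably expressing tet-inducible CBG68-IkBa fusion and CBR; IMDM/0.5% FBS; cpd up to 46 uM; dox induction, 4 h, 37C/5% CO2; dual luminescence; green/red ratio; MG132 control.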
# The depositor's hits bear a star; ? = inconclusive; . = not tested or not shown. Unless noted, the call rests on the fitted dose curve; in most records, active means well fitted curve in the direction sought with a large enough effect; inconclusive means small, poorly fitted or top-dose-only effect, or another doubt; inactive means no such curve, though single readings can be large; an effect the other way counts as inactive or inconclusive.
SMILES,SW480 rerep,MCF10A rerep,TDP1 cell CPT,IL1B secr inh,DT40 TDP1 no CPT,Chronic BCR inh
N[C@@H](CSSC[C@H](N)C(=O)O)C(=O)O,.,.,5%,.,-5%,.
Cn1c(-c2c(N)n(CCc3ccccc3)c3nc4ccccc4nc23)nc2ccccc21,8.2µM*,?,26µM*,-8,21µM*,?
COc1ccccc1C(=O)NCC(=O)OCC(=O)Nc1ccc2[nH]c(=O)[nH]c2c1,6%,-2%,-9%,11,0%,0%
Cc1ccc(-n2nnc3c(sc4nc(C)c(C)cc43)c2=O)cc1Cl,.,.,-10%,.,-2%,.
COc1ccc(COc2cc(-c3cccc(OC)c3)nc3ccc(NC(=O)c4ccc(Cl)cc4)cc23)cc1,23µM*,26µM*,?,104,16µM*,-4%
NC(=O)CSc1nnc(-c2cccs2)n1Cc1ccco1,-27%,0%,12%,3,5%,?
COCC(=O)N1CCC(Oc2ccc(C(=O)N3CCSCC3)cc2)CC1,-6%,-3%,-8%,19,5%,1%
Cc1ccc(CN(CC(O)COc2cccc3[nH]cc(C)c23)C(C)(C)C)cc1 (stereo not given),-1%,15%,21µM*,-2,?,0%
O=C(c1[nH]c(C(F)(F)F)nc1-c1ccccc1)N1CCc2ccccc2C1,.,.,1%,19,-22%,.
OC(c1ccc(Cl)cc1)c1nccc2ccccc12 (stereo not given),13%,5%,?,-6,?,?
CCOC(=O)[C@]12CCCC=C1N(Cc1ccccc1)C(=O)[C@H](CC(=O)NCCc1ccccc1OC)C2,.,.,?,-22,13µM*,.
Cc1ncc([N+](=O)[O-])n1CC(=O)N/N=C/c1ccccc1F,10%,-1%,-7%,11,-7%,?
CCN(CC(=O)Nc1ccccc1C(F)(F)F)CC(=O)c1[nH]c(C)c(C(C)=O)c1C,.,.,23µM*,2,16µM*,.
Nc1cc2[nH]c(=O)c3ccccc3c2cc1[N+](=O)[O-],1%,4%,23µM*,-9,?,.
COc1cc(N=c2ssnc2Cl)cc(OC)c1OC,6%,?,3.3µM*,2,2.6µM*,?
COc1ccc(C(O)c2ncc(-c3ccccc3C)[nH]2)cc1 (stereo not given),.,.,-10%,7,-18%,.
CCC(C)Oc1nc(C)cc(C)c1S(=O)(=O)c1ccccc1C (stereo not given),-3%,12%,?,-1,16µM*,28%
O=C(Cc1ccc(Br)cc1)Nc1nc2ccccc2[nH]1,6%,9%,6.5µM*,18,2.3µM*,?
CCOc1ccc(N(CC(=O)Nc2ccc(OC)cc2)C2=NC3CS(=O)(=O)CC3S2)cc1 (stereo not given),-19%,11%,2%,-58*,-23%,?
Cc1ccc(C(=O)OCCc2sc[n+](Cc3ccccc3)c2C)cc1,22%,10%,-3%,17,-3%,?
CCOC(=O)C1CCCN(CC(=O)Nc2c(C(=O)OC)[nH]c3ccc(Cl)cc23)C1 (stereo not given),4%,13%,?,16,?,?
CCc1ccc(CN(C(=O)c2cc3ccccc3oc2=O)C2CCS(=O)(=O)C2)cc1 (stereo not given),-1%,4%,-26%,8,-19%,?
COc1ccc(CNC(=O)c2ccc(-c3nc(CSc4ccccc4)c(C)o3)cc2)c(OC)c1,.,.,-3%,.,-27%,.
CC(=O)c1ccc(NC(=O)c2nn(C)c3c2COc2ccccc2-3)cc1,.,.,15µM*,.,?,.
c1ccc(-c2nc(NCCCn3ccnc3)c3oc4ccccc4c3n2)cc1,?,?,?,-79*,?,?
